Assay results from PubChem BioAssay.
The source made the active and inactive calls.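 How the source made its calls: active means inhibition above the hit cutoff set in the earlier primary screen (cut at about 27% in these data); inactive means the rest.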

target: Protein phosphatase methylesterase 1 (Homo sapiens) (UniProt Q9Y570); assay: PME-1 inhibitor activity retest, confirmation, biochemical, fluorescence polarization, FP-Rh probe, triplicate (AID 2171); settings: recombinant PME-1, FP-Rh probe fluorescence polarization; at 5.9 µM; stronger effect = higher value;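 further: 0% = enzyme with DMSO and 100% = wells lacking PME-1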
Sequence (Q9Y570 whole entry, looked up): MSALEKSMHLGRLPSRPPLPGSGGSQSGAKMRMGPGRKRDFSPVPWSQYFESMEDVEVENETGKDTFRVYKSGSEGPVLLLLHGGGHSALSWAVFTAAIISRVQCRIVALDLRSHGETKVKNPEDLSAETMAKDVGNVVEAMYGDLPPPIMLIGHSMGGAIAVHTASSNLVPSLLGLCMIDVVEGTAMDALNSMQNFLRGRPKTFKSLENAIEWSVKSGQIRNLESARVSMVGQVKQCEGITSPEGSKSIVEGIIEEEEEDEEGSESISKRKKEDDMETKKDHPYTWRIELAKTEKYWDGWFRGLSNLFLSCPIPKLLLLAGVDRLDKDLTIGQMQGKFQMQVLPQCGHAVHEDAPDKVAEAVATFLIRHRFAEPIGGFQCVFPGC

inhibition, inactive:
CC(C)(C)n1nnnc1C(c1cccs1)N(Cc1cccnc1)Cc1ccco1 (stereo not given) 15.8%
Cc1cc(C)cc(NC(=S)NCCc2c[nH]c3ccccc23)c1 25.5%
O=C(N/N=C/c1ccc(O)c(O)c1)c1ccc(CSc2cccc3cccnc23)cc1 -3.59%
CC(C)S(=O)(=O)c1csc(NC(=O)Nc2cccc([N+](=O)[O-])c2)c1Cl -58.5%
Cc1ccc(NC(=O)COc2cccc(/C=C3\SC(=S)N(CCC(=O)O)C3=O)c2)cc1Cl 26%
Oc1ccc(C2Nc3cccc4cccc(c34)N2)c(O)c1 21.4%
Cc1nn(-c2ccccc2)c2ncc(C(=O)c3cc(Cl)ccc3O)cc12 -5.34%
CCOc1cc(CNc2ccc(O)cc2)ccc1OCc1ccc(Cl)cc1Cl 13.2%
CCN1CCc2c(sc(NC(=O)Nc3ccc(Cl)c(Cl)c3)c2C(N)=O)C1 14.2%
O=C1/C(=C/Nc2ccc3c(c2)OCO3)CCc2ccccc21 19.5%
COc1ccc(-c2cc(-c3c(O)c(OC)c4occc4c3OC)[nH]n2)cc1 19.9%
N#Cc1c(N)n(CCOC(=O)c2cccc([N+](=O)[O-])c2)c2nc3ccccc3nc12 19.5%
COc1ccc(/C=N/Nc2snc(SC)c2C#N)cc1OC 24.9%
O=C(CNc1ccc(F)cc1)N/N=C/c1c(O)ccc2ccccc12 16.3%
COc1cccc(Oc2ccc(S(=O)(=O)N3CCCC3)cc2[N+](=O)[O-])c1 21.4%
O=C(CN1CCCc2ccccc21)N/N=C/c1c(O)ccc2ccccc12 5.54%
COc1ccc(CCn2c(N)c(C#N)c3nc4ccccc4nc32)cc1OC 25.9%
C=C(C)COc1ccc(-c2[nH]ncc2-c2ccc(OC)c(OC)c2)c(O)c1 22.1%
CN(C)c1ccc(NC(=O)Nc2ccc3snnc3c2)cc1 21%
C/C(=N/Nc1ccnc2cc(Cl)ccc12)c1ccc(N)cc1 26%
Brc1ccc(/C=N/Nc2nc3ccccc3o2)cc1 22.2%
COc1ccccc1N1CCN(C(=O)C2CCN(S(=O)(=O)c3ccc(C)cc3)CC2)CC1 15.3%

inhibition, active:
CCCCCCn1c(=O)[nH]c2nc3cc(N)ccc3nc2c1=O 37.6%
O=C1c2cccc3c(O)ccc(c23)C(=O)N1c1ccc(Cl)cc1 28.3%
CC(C)c1ccc2c(c1)C1(NN=C(c3ccccc3)S1)C(=O)N2 (stereo not given) 33.9%
COc1ccc(-c2cc(-c3ccc(C)cc3)n[nH]2)c(O)c1 37.7%
C/C(=N/NC(=O)c1cc2ccccc2cc1O)C1C(=O)c2ccccc2C1=O 68.6%
Cn1c(=O)c(NCCO)c2c3c(cccc31)C(=O)c1ccccc1-2 134%
CCCSc1nnc(NC(=O)c2sc3nc(-c4cccs4)ccc3c2N)s1 37.4%
O=c1[nH]c(C2CCN(S(=O)(=O)c3ccc(C(F)(F)F)cc3)CC2)nc2c1nnn2Cc1ccc(F)cc1 79.1%
CC(C)=CCc1cc(-c2oc3cc(O)cc(O)c3c(=O)c2O)ccc1O 36.8%
CCCCN(C)CCCNC(=O)c1cn(CC)c2ccc(S(=O)(=O)N3CCc4ccccc4C3)cc2c1=O 53.6%
CCc1nnc(NC(=O)c2sc3nc4cc(C)ccc4cc3c2N)s1 31.8%
Cc1cc(C)c(NC(=O)COC(=O)c2cccc3c2C(=O)c2ccccc2C3=O)c(C)c1 42.1%
O=C(Nc1ccc2[nH]c(=S)sc2c1)Nc1ccccc1F 67.4%
COc1cc(/C=C/c2ccc3cccc(O)c3n2)c(Br)cc1O 27.5%
Cc1cc2nc3c(=O)n(CCc4ccccc4)c(=O)[nH]c3nc2cc1N 44.2%
O=C1c2cccc3c([N+](=O)[O-])ccc(c23)C(=O)N1c1ccc(Cl)cn1 34.9%
COc1ccc(NC(C(=O)Nc2cccc(C(C)=O)c2)c2ccccc2)cc1 (stereo not given) 36%
Cc1[nH]n(-c2ccccc2)c(=O)c1N=Nc1c(O)cc(S(=O)(=O)N(C)C)c2ccccc12 74.3%
